# Assay results reported in PubChem BioAssay (NCATS).
# Several values for one entry are separate records, joined by “and”; a condition that tells them apart may be missing. Equal entries are not always repeated. Results filed as inconclusive are left out. Values without a mark were called inactive. The call rests on the fitted dose curve; in most records, active means well fitted activation curve with a large enough effect; inconclusive means small, poorly fitted or top-dose-only effect; inactive means no such curve, though single readings can be large or run the other way.
# Target: Cellular tumor antigen p53 (Homo sapiens) (UniProt P04637)
# Experiment: Primary qHTS for small molecule compounds that upregulate eGFP-tagged delta133p53alpha (in N-terminal) cells. (AID 2060322);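 further: series mostly up to about 56 µM; 0% = DMSO vehicle and 100% = reference activator; nearly all actives have a fitted effect of over 75% in size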
# Conditions: NCI-H358 eGFP-delta133p53alpha fluorescence, 24 h; activation: hits give high values
# Outline: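 NCI-H358 cells pre-induced 24 h with 10 ng/ml doxycycline for eGFP-delta133p53alpha, plated dox-free and exposed 24 h at 37C to titrated compounds. Fixed, Hoechst-stained; gated GFP peak intensity by laser scanning cytometry, normalized to DMSO (0%) and 57.5 uM 5-azacytidine (100%).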
# Sequence of Cellular tumor antigen p53 (Homo sapiens) (P04637 whole entry, looked up): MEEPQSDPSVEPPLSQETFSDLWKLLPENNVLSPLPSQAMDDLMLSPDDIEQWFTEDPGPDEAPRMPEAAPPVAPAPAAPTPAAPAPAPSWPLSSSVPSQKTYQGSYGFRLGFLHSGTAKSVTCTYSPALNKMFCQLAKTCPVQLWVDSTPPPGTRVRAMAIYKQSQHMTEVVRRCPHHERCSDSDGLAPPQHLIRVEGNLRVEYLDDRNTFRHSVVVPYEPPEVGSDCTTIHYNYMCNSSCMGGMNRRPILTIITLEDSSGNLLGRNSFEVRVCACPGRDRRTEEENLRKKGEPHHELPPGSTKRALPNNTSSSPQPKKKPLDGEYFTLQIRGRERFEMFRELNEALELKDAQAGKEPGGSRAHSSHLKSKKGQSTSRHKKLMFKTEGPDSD
row,Compound,activation
1,Nc1ncnc2c1nc(Sc1ccc(Cl)cc1)n2[C@H]1OC2COP(=O)(O)O[C@@H]2C1O (stereo not given in full),27.8%
2,CCCn1c(=O)c2c(ncn2C)n(CCC)c1=O,-49.6%
3,COc1cc(Cc2cnc(N)nc2N)cc(OC)c1OC,-5.08% and -24.5%
4,CO[C@H]1O[C@@H]2O[C@]3(C)CC[C@@H]4[C@@H](C)CC[C@H]([C@H]1C)[C@]24OO3,-13%
5,CCN1CCC[C@H]1CNC(=O)c1c(O)c(Cl)cc(Cl)c1OC,-10% and -6.2%
6,OC[C@H]1O[C@@H](n2cnc3cncnc32)[C@H](O)[C@@H]1O,-14.1%
7,O=C(O)c1cc(=O)cc(C(=O)O)[nH]1,-16.3%
8,O=C(O)c1cc2cc(F)ccc2[nH]1,-70.8%
9,COc1ccccc1N1CCN(CCCNc2c(C)c(=O)n(C)c(=O)n2C)CC1,-0.789%
10,CC1CCN=C(N)S1 (stereo not given),-24.3%
11,CCCn1c(=O)[nH]c(=O)c2[nH]cnc21,24.9%
12,N[C@@H](Cc1cnc[nH]1)C(=O)O,30.1%
13,[Li+],-7.03%
14,COC(=O)c1c(C)[nH]c(C)c1C(=O)c1ccccc1Cc1ccccc1,-23.2%
15,COc1cccc(C(=O)NCCN2CCN(c3ccc(Cl)cc3)CC2)c1,-34.4%
16,CN1CCCC1CCOC(C)(c1ccccc1)c1ccc(Cl)cc1 (stereo not given),-26.8%
17,O=C(O)CC[C@@H](C(=O)O)N1C(=O)c2ccccc2C1=O,-14.6%
18,CC1CCN(CC[C@H]2CCCN2S(=O)(=O)c2cccc(O)c2)CC1,-4.01%
19,O=c1[nH]c2cc(Cl)ccc2c(O)c1-c1ccc(Oc2ccccc2)cc1,23.6%
20,CNCCc1cnc(CCC(c2ccccc2)c2ccccc2)[nH]1,-38.1%

row,Compound,activation
1,N[C@@H](Cc1ccc(O)c(I)c1)C(=O)O,-4.51%
2,N[C@@H](CCC(=O)N[C@H](CSN=O)C(=O)NCC(=O)O)C(=O)O,-28.5%
3,Nc1nc2[nH]c(=O)cnc2c(=O)[nH]1,-25.1%
4,Nc1nc2ccc(Cl)cc2n2c(-c3ccccc3)nnc12,-21.3%
5,NCCCCC(=O)O,-27.1%
6,O=C(O)C1CCCNC1 (stereo not given),-25.6%
7,Cn1c(=O)c2c(nc(/C=C/c3cccc(Cl)c3)n2C)n(C)c1=O,-0.199%
8,CN1C2CCC1CC(OC(=O)c1c[nH]c3ccccc13)C2 (stereo not given),-37.1%
9,CCO/C([O-])=N/c1c[n+](N2CCOCC2)no1,9.21% and 19.2%
10,CC(C)(C)NC[C@H](O)COc1nsnc1N1CCOCC1,-9.94%
11,O=C(CCSCc1ccco1)NNC(=O)N1Cc2ccccc2Oc2ccc(Cl)cc21,22%
12,CC(C)C(=O)c1c(C(C)C)nn2ccccc12,-13.4% and -31.4%
13,CC(C)(C)NCC(O)COc1cccc2[nH]c(=O)[nH]c12 (stereo not given),-2.8%
14,CN1CCc2cc(Cl)c(O)cc2[C@@H](c2ccccc2)C1,-19.2%
15,Nc1c2c(nc3ccccc13)CCCC2O (stereo not given),7.34% and -16.8%
16,CCCN(CCC)CCc1cccc2c1CC(=O)N2,6.69% and 9.01%
17,CC[N+](CC)(CC)CC(=O)Nc1c(C)cccc1C,-4.9%
18,CCOC(=O)[C@H](CCc1ccccc1)N[C@@H](C)C(=O)N1[C@H](C(=O)O)C[C@H]2CCCC[C@@H]21,-16.3%
19,CCN(Cc1ccncc1)C(=O)C(CO)c1ccccc1 (stereo not given),3.95% and 13.2%
20,CC1=C(C(=O)O)N2C(=O)[C@@H](NC(=O)C(N)c3ccccc3)[C@H]2SC1 (stereo not given in full),15.6% and -22.6%
